CHX counter – Cycloheximide Counterscreen for Small Molecule Inhibitors of Shiga Toxin | max response, % | 12% of 300,000 active | cell reporter, cycloheximide protein synthesis inhibition counterscreen; in the data active = max response mostly above about 13%, no sharp cut-off; inactive = mostly below about 14%; note: read at 38.3 µM for the half of the compounds with a filed dose; 0% is about no effect
TbPYK inhibitor – qHTS of Trypanosoma Brucei Inhibitors; TbPYK enzyme, Kinase-Glo Plus ATP luminescence, 45 min; Potency, µM (doses to about 76.8 µM), inactives show top-dose activity, negative = inhibition, hits mostly inhibitors; AID 624173, 2012; 0.12% of 410,000 active; note: potency is the fitted concentration of half-maximal effect; % is set by controls: 0 for no effect and ±100 for the full control effect; nearly all actives have a fitted effect of over 50% in size
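Activity of T. brucei pyruvate kinase was followed by Kinase-Glo Plus luminescence after the enzyme reacted 45 min at room temperature with 130 uM ADP (final) and substrate. Test compounds were added before ADP at multiple concentrations.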
FBPA Giardia inh – qHTS Assay for Inhibitors of Fructose-1,6-bisphosphate Aldolase from Giardia Lamblia. purified Giardia FBPA. Potency, µM (series often up to 59.6 µM), for the others: top-dose activity, negative = inhibition, usual class: inhibitors. 0.71% of 290,000 active. AID 2451, 2010; note: potency is the fitted concentration of half-maximal effect; % is set by controls: 0 for no effect and ±100 for the full control effect; nearly all actives have a fitted effect of over 55% in size
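Giardia FBPA (40 nM reagent) was preincubated 10 min at RT with compound (up to 57.5 uM final), then substrate plus GAPDH/TPI/NAD/arsenate coupling system with diaphorase/resazurin was added; resorufin fluorescence (525/598 nm) was read after 20 min.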
Shiga inhibitor – A qHTS for Small Molecule Inhibitors of Shiga Toxin; Vero cells, Shiga toxin protein synthesis inhibition reporter; inhibition, % at 38.7 µM; 9.2% of 290,000 active; in the data active = inhibition mostly above about 28%, no sharp cut-off; inactive = mostly below about 43%; note: 0% is about no effect
LmPK inh – qHTS Assay for Inhibitors of Leishmania Mexicana Pyruvate Kinase (LmPK); purified LmPK, Kinase-Glo ATP luminescence, 1 h; Q27686; 0.37% of 290,000 active; Potency, µM (highest dose often 57.5 µM), inactives show top-dose activity change, negative = inhibition, actives largely listed as inhibitors; note: potency is the fitted concentration of half-maximal effect; % is set by controls: 0 for no effect and ±100 for the full control effect
Target sequence (Q27686 whole entry, looked up): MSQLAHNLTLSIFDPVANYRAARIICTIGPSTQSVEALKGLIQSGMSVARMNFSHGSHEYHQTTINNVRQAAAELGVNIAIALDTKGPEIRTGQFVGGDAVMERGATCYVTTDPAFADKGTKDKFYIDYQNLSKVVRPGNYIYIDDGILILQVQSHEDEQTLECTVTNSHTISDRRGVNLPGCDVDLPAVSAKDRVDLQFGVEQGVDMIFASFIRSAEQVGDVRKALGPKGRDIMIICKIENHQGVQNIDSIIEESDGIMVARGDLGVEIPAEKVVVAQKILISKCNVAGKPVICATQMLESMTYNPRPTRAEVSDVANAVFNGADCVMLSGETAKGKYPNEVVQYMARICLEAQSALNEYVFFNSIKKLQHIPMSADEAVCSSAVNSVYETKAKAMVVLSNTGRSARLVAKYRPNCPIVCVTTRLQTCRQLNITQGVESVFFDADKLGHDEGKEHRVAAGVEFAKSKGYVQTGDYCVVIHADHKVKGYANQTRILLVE
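Screened at intermediate enzyme activity to detect both inhibitors and activators: LmPK at 0.1 nM, with a 0.5 nM enzyme column as activation reference. PEP 0.5 mM, ADP 0.1 mM; ATP detected by luminescence after 1 h.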
RE007 growth inh – qHTS Assay for Inhibitors of the HIV-1 protein Vpr | 0.21% of 360,000 active | S. pombe RE007 Vpr strain, BacTiter-Glo ATP luminescence, 24 h | Potency, µM (doses to about 92.2 µM), for inactives: at the highest dose activity change, negative = less growth, hits mostly inhibitors; active = well fitted falling curve with a large enough effect; inconclusive = small, poorly fitted or top-dose-only effect; inactive = no such curve, though single readings can be large or run the other way; note: potency is the fitted concentration of half-maximal effect; % is set by controls: 0 for no effect and ±100 for the full control effect; nearly all actives have a fitted effect of over 50% in size
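Fission yeast strain RE007, carrying one chromosomally integrated HIV-1 vpr copy, was seeded at OD 0.01 in PMG+AL medium with 23 nL pinned compound. After 24 h at 30 °C and 99% humidity, viability was read by BacTiter-Glo luminescence.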
The depositor's hits bear a star; ? = inconclusive; nt = not tested or not shown; + = active, no number; [ ] = another dose, or the depositor's remark. Shown is part of a subset that was picked to be rich in hits. Unless noted, calls come from the whole dose curve; as a rule, active = well fitted curve in the direction sought with a large enough effect; inconclusive = small, poorly fitted or top-dose-only effect, or another doubt; inactive = no such curve, though single readings can be large; an effect the other way counts as inactive or inconclusive.

SMILES	CHX counter	TbPYK inhibitor	FBPA Giardia inh	Shiga inhibitor	LmPK inh	RE007 growth inh
CC(=O)Oc1ccc(/C=C2\N=C(C3CCCCC3)OC2=O)cc1	4.3	0.4%	3.5%	-2.9	4.5%	-14.1%
Cc1ccc(SCCOCCN2CCOCC2)cc1	0.4	-9.5%	?	11.4	-8.4%	-6.2%
Oc1c(Cl)cc(Cl)cc1C=Nc1cc(C(F)(F)F)ccc1N1CCc2ccccc2C1	51.7*	?	?	81.3*	15.8µM*	nt
O=C(N/N=C/C(Cl)=C/c1ccccc1)c1ccccc1F	55.9*	-4.5%	-12.0%	80.3*	7.8%	-1.5%
O=C(Nc1ccc([N+](=O)[O-])cc1)Nc1ccc([N+](=O)[O-])cc1	nt	-6.7%	nt	nt	nt	nt
CN(C(=O)/C=C/c1ccc2c(c1)OCO2)c1ccccc1	41.7*	-1.9%	2.6%	92.0*	-7.0%	-9.1%
O=C(NCc1cccs1)C1CCN(S(=O)(=O)c2ccc(Br)s2)CC1	5.3	-2.1%	4.2%	-22.5	2.5%	-4.9%
O=Cc1ccc(-c2cccc(C(=O)O)c2)o1	13.0	-5.0%	3.4%	25.5	-2.2%	0.0%
O=C(CCS(=O)(=O)c1ccccc1)N1CCN(c2ccc(F)cc2)CC1	52.2*	3.8%	nt	70.5*	-2.6%	-4.8%
O=[N+]([O-])c1ccccc1/C=N/n1c(-c2cccnc2)n[nH]c1=S	-5.3	?	-13.2%	-7.3	6.2%	6.2%
COc1ccc2oc(=O)c(C(=O)Nc3ccccc3-c3ccccc3)cc2c1	-2.5	-7.7%	5.8%	1.7	-2.6%	10.9%
C#CCCCO/N=C1/C[C@@H](O)[C@@H](O)[C@@H]2[C@@H]3C(=O)N(c4cccc(Oc5ccccc5)c4)C(=O)[C@H]3CC[C@H]12	nt	nt	0.0%[12.9 µM]	nt	nt	nt
CCOc1ccc(N=c2scc(-c3ccc(OC)cc3)n2CCO)cc1	16.1*	0.2%	-5.2%	53.8	1.1%	3.0%
O=C(CCCOc1ccc(Cl)cc1Cl)Nc1ccccn1	15.5	-6.8%	3.4%	54.8*	1.3%	1.1%
O=C(Cn1nnc(-c2cccc(C(F)(F)F)c2)n1)NCc1ccc(F)cc1	nt	-3.6%	nt	nt	nt	nt
Cc1c(C(=O)NCCO)[n+](=O)c2ccccc2n1[O-]	nt	-5.2%	nt	nt	nt	nt
COc1cc(C(=O)Oc2ccccc2/C=N/NC(=O)c2ccc(Cl)cc2Cl)cc(OC)c1OC	23.1*	-8.4%	-7.0%	25.7*	5.3%	22.3%
CCOC(=O)c1sc2nc3n(c(=O)c2c1C)CCCCC3	46.8*	3.7%	4.5%	103.1*	-6.9%	1.5%
Cc1ccc2[nH]c3c(c2c1)CN(C(=O)CN1CCCCC1)CC3	-2.9	-2.4%	-1.9%	2.7	6.6%	-1.0%
Cc1ccc(C(=O)N2CCc3cc(CNC(=O)c4ccccc4F)ccc32)cc1	nt	7.8%	nt	nt	nt	nt
O=C(COC(=O)c1ccccc1O)NNC(=O)c1ccc(Br)cc1	nt	-2.2%	nt	nt	nt	-10.3%
Cn1c(C(=O)NC2CCCCC2)cc2sccc21	28.7*	1.2%	-7.0%	50.5	0.3%	6.2%
Cc1cccc(-c2nnn(Cc3nnc(NC(=O)c4ccccc4)s3)n2)c1	-1.6	-2.8%	7.6%	-3.4	-2.7%	3.4%
COCCNC(=O)C1CCN(S(=O)(=O)c2ccccc2)CC1	-3.9	-10.9%	11.3%	-16.3	-1.1%	7.8%
Cc1nn(Cc2ccccc2Cl)c(Cl)c1C(=O)NCCc1ccccc1	47.5*	5.8%	1.7%	99.9*	0.9%	-0.1%
SMILES	CHX counter	TbPYK inhibitor	FBPA Giardia inh	Shiga inhibitor	LmPK inh	RE007 growth inh
COc1ccc(-c2cc(C)no2)cc1S(=O)(=O)NC1CCC(C)CC1 (stereo unspecified)	nt	-1.4%[15.4 µM]	nt	nt	nt	nt
CSc1nc(N)nc(SCCS(=O)(=O)c2ccc(Cl)cc2)c1C#N	4.5	-2.1%	-7.8%	1.1	-3.8%	4.6%
Cc1ccc(/C=C2/NC(=O)N(Cc3ccccc3)C2=O)o1	-0.8	?	?	9.0	-4.4%	44.7µM*
COc1ccc(-c2nc3ccc([N+](=O)[O-])cc3o2)cc1	38.8*	-16.9%	4.5%	+	-6.9%	-9.0%
CC1CCCCN1C(=O)COC(=O)c1ccc2ccccc2n1 (stereo unspecified)	nt	-2.2%	nt	nt	nt	0.6%
CN(Cc1ccccc1)C(=O)C1CCN(S(=O)(=O)Cc2ccccc2)CC1	nt	-4.3%	nt	nt	nt	nt
Nc1nonc1-c1nc2ccccc2n1CC(=O)N/N=C/c1ccc(-c2cccc(C(=O)O)c2)o1	34.3*	-18.4%	-14.1%	70.2*	0.6%	-1.7%
Cc1ccc2c(COC(=O)C3=COCCO3)cc(=O)oc2c1	64.0*	1.3%	4.8%	89.2*	5.0%	2.2%
COc1cnc(-c2cccc(C(F)(F)F)c2)c(NC(=O)c2cc3ccccc3s2)n1	nt	3.6%	nt	nt	nt	5.6%
O=C(O)CCC(=O)/C=C/c1ccccc1	-1.4	-5.0%	10.6%	7.3	0.8%	36.7%
COc1ccccc1N1CCN(S(=O)(=O)c2c(C)sc3ncn(CC(=O)N(C)c4ccc(C(C)C)cc4)c(=O)c23)CC1	nt	-8.2%	nt	nt	nt	nt
Cc1nc2ccc(NC(=O)COc3ccccc3F)cc2s1	30.9*	-1.9%	-16.5%	72.1*	0.0%	-4.5%
Cc1cc(CNC(=O)COc2ccc(F)cc2F)c2ccccc2n1	21.9	1.7%	0.8%	33.2	3.8%	-9.5%
Cc1cc(C=C2C(=O)N(C)C(=O)N(C)C2=O)c(C)n1-c1ccccc1	25.5*	2.6%	0.7%	52.6*	-8.3%	7.6%
C(=C\c1nc(-c2cccnc2)no1)/c1ccccc1	7.9	-3.7%	?	12.7	9.0%	-6.5%
Cc1nn(C)c(C)c1C(C)NC(=O)c1cc(COc2ccc(F)c(F)c2)on1 (stereo unspecified)	33.1*	-6.8%	nt	47.0*	-5.8%	1.3%
CCCCc1c(C)nn(-c2nnc3c4ccccc4n(C)c3n2)c1C	21.1*	0.0%	9.2%	48.5*	1.3%	-6.0%
CC(=O)c1ccc(OC2C=CC(C#Cc3ccc(Br)cc3)OC2CO)cc1 (stereo unspecified)	nt	nt	-4.0%[12.9 µM]	nt	nt	nt
COc1ccc(-c2ccc(SCC(=O)c3ccc(F)cc3)nn2)cc1OC	11.3	-3.5%	-16.8%	-3.5	-1.1%	-17.9%
O=C(CSc1ccc(Cl)cc1)N1CCN(c2c(Cl)cccc2[N+](=O)[O-])CC1	55.9*	2.1%	-1.0%	45.5	8.1%	7.9%
COc1cccc(NC(=O)CNC(=O)c2cccs2)c1	25.9*	0.2%	-6.3%	60.7*	-0.8%	0.6%
Cc1cc(C)c(C(=O)CSc2nnc(C)c(=O)[nH]2)cc1C	48.0*	3.7%	21.1%	95.4*	-0.3%	1.3%
Cc1cc(-c2ccc(C)c(S(=O)(=O)NCCc3ccco3)c2)on1	-2.9	-0.3%	nt	12.4	-5.9%	1.8%
CC(C)c1ccc(NC(=O)C2(C)Cc3c(-c4ccc(N(C)C)cc4)ccnc3O2)cc1 (stereo unspecified)	nt	-0.5%	nt	nt	nt	14.5%

Bioassay records deposited in PubChem BioAssay by National Center for Advancing Translational Sciences (NCATS).
